Experiment in all cases: DAPPL (digital affinity profiling via proximity ligation, sequencing); 10 mM Tris-HCl pH 7.5, 50 mM NaCl, 1 mM DTT, 4% glycerol, room temperature, 30 min; GST-TFs on glutathione beads, 16-mer random dsDNA library, 0.1% formaldehyde crosslink after washing; high values mean tight binding
For one experiment, the target named is T1, FLI1 (Homo sapiens, UniProt Q01543 1-452).
T1 sequence: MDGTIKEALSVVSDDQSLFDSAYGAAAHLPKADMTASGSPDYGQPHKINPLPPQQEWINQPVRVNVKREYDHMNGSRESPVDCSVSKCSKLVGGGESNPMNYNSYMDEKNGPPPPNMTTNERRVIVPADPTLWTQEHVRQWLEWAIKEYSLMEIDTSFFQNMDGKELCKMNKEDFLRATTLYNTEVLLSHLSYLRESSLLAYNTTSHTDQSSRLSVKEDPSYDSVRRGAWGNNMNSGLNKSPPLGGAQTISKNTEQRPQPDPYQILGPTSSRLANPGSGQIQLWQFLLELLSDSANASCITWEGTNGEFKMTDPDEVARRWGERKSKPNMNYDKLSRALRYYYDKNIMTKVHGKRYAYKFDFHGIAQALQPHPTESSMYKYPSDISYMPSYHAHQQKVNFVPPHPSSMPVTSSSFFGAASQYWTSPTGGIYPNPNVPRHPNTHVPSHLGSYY
Particulars: protein: recombinant; tags: N-terminal GST; dsDNA, one strand shown. In a few lines: (§1)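 Human transcription factors were made in yeast as GST fusions, captured on glutathione beads and barcoded with DNA. With a tag-only sample included, the pool was incubated with 200 nmole of a random double-stranded 16-mer DNA library in Tris/NaCl/DTT/glycerol buffer at room temperature for 30 min, then crosslinked with 0.1% formaldehyde after washing, ligated by proximity, amplified and sequenced. For binding signal, each hexamer's read frequency for a factor is divided by its frequency for the tag-only sample.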

The target in another experiment is T2, ELK1 (Homo sapiens, UniProt P19419 1-428).
T2 sequence: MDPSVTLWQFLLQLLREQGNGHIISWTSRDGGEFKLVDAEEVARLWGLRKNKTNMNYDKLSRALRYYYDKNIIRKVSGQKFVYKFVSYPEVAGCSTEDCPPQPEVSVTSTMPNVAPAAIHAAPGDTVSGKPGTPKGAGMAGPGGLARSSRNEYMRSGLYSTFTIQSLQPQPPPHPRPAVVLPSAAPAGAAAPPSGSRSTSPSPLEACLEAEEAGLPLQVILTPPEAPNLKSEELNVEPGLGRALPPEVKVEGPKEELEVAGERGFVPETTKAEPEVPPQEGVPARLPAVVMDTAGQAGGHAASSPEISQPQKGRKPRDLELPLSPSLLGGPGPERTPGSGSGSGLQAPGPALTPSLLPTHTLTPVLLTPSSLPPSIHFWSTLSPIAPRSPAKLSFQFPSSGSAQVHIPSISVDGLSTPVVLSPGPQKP
Particulars: protein: recombinant; tags: N-terminal GST; dsDNA, one strand shown. Summed up:
as §1

The target of another experiment is T3, GABPA (Homo sapiens, UniProt Q06546 1-454).
T3 sequence: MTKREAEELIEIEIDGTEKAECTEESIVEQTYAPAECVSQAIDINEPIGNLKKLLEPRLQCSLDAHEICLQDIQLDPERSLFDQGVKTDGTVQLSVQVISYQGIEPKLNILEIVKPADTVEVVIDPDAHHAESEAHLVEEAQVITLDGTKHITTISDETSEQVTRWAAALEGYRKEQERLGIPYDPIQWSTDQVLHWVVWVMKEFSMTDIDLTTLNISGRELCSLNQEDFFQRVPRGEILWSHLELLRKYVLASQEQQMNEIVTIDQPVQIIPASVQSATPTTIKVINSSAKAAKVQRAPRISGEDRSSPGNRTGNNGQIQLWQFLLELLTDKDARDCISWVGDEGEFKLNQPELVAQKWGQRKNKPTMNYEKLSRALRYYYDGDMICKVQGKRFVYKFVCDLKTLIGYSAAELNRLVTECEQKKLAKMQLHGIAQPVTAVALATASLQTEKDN
The settings on record: protein: recombinant; tags: N-terminal GST; dsDNA, one strand shown. In a few lines:
as §1

The target in the next experiment is T4, ERG (Homo sapiens, UniProt P11308 1-479).
T4 sequence: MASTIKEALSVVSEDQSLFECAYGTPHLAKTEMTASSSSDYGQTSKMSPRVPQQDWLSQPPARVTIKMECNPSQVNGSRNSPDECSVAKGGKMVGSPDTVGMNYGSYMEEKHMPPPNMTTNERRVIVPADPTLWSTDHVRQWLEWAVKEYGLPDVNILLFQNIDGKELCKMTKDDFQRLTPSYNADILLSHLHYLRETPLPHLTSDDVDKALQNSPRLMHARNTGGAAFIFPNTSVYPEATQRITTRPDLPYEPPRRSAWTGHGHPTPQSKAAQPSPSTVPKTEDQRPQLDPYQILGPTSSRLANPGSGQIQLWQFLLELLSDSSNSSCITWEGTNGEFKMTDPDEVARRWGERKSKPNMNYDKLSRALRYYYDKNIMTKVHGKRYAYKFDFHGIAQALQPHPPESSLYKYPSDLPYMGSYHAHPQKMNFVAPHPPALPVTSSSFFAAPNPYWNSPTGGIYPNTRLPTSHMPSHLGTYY
Particulars: protein: recombinant; tags: N-terminal GST; dsDNA, one strand shown. Summed up: as §1

The target in the next experiment is ELF1 (Homo sapiens, UniProt P32519 1-619). The settings on record: protein: recombinant; tags: N-terminal GST; dsDNA, one strand shown. In a few lines: as §1
A further experiment concerns the target T5, EHF (Homo sapiens, UniProt Q9NZC4 1-300).
T5 sequence: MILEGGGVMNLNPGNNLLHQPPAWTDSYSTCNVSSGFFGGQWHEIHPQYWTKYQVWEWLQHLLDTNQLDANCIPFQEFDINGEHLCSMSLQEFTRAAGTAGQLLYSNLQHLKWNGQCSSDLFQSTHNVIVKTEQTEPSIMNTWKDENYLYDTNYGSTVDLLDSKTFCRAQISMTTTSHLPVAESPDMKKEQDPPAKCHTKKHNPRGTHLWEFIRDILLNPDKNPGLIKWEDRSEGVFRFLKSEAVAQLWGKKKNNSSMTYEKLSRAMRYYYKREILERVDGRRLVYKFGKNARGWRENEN
The settings on record: protein: recombinant; tags: N-terminal GST; dsDNA, one strand shown. In a few lines:
as §1

The next experiment addresses SPI1 (Homo sapiens, UniProt P17947 1-270). Particulars: protein: recombinant; tags: N-terminal GST; dsDNA, one strand shown. Summed up: as §1
The target in a further experiment is SPIB (Homo sapiens, UniProt Q01892 1-262). The settings on record: protein: recombinant; tags: N-terminal GST; dsDNA, one strand shown. Summed up: as §1
A further experiment deals with T6, ELK3 (Homo sapiens, UniProt P41970 1-407).
T6 sequence: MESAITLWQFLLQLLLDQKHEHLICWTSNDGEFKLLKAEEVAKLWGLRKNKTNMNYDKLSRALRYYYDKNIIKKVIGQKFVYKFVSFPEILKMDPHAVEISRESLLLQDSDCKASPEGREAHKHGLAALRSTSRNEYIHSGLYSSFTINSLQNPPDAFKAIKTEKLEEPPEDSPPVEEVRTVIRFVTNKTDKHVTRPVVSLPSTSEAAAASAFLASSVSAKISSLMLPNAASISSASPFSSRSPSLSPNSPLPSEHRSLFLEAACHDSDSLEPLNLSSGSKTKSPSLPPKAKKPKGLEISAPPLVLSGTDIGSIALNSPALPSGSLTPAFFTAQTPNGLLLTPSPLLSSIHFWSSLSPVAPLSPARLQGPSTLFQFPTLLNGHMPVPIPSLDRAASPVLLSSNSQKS
The settings on record: protein: recombinant; tags: N-terminal GST; dsDNA, one strand shown. Summed up: as §1

The next experiment deals with T7, FEV (Homo sapiens, UniProt Q99581 1-238).
T7 sequence: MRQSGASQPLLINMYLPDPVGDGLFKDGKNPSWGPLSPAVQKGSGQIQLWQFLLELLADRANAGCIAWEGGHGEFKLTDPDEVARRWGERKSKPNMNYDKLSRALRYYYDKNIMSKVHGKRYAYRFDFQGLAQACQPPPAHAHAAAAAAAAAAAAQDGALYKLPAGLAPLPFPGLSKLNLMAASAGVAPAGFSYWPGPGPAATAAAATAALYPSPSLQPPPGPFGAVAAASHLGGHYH
The settings on record: protein: recombinant; tags: N-terminal GST; dsDNA, one strand shown. Summed up: as §1

The next experiment deals with ETV5 (Homo sapiens, UniProt P41161 1-510). Particulars: protein: recombinant; tags: N-terminal GST; dsDNA, one strand shown. Summed up:
as §1

The target in the next experiment is HSF1 (Homo sapiens, UniProt Q00613 1-529). The settings on record: protein: recombinant; tags: N-terminal GST; chain copies: 3; dsDNA, one strand shown. Summed up:
as §1

A further experiment deals with T8, SPIC (Homo sapiens, UniProt Q8N5J4 1-248).
T8 sequence: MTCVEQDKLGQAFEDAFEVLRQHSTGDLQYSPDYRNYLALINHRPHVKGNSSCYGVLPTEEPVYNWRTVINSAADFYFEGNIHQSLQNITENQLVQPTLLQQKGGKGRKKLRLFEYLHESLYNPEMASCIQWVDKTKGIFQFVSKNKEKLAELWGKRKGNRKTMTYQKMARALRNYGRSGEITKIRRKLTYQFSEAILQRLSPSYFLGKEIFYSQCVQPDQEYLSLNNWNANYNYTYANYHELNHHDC
The settings on record: protein: recombinant; tags: N-terminal GST; dsDNA, one strand shown. Summed up: as §1

A further experiment deals with ELF4 (Homo sapiens, UniProt Q99607 1-663). Particulars: protein: recombinant; tags: N-terminal GST; dsDNA, one strand shown. In a few lines:
as §1

For the next experiment, the target named is T9, ELK4 (Homo sapiens, UniProt P28324-2 1-405).
T9 sequence: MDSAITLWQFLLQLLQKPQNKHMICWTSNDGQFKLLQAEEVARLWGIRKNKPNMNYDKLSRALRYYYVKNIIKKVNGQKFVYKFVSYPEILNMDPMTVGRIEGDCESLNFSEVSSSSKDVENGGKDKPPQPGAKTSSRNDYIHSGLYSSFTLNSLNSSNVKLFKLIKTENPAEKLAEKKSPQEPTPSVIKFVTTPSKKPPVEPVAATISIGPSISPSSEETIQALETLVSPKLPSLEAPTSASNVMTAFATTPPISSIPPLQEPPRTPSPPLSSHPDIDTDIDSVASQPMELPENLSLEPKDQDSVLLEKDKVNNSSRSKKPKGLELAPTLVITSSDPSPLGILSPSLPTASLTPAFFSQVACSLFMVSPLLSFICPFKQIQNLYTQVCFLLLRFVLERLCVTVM
Particulars: protein: recombinant; tags: N-terminal GST; dsDNA, one strand shown. Summed up:
as §1

The next experiment deals with T10, ETV2 (Homo sapiens, UniProt O00321 1-342).
T10 sequence: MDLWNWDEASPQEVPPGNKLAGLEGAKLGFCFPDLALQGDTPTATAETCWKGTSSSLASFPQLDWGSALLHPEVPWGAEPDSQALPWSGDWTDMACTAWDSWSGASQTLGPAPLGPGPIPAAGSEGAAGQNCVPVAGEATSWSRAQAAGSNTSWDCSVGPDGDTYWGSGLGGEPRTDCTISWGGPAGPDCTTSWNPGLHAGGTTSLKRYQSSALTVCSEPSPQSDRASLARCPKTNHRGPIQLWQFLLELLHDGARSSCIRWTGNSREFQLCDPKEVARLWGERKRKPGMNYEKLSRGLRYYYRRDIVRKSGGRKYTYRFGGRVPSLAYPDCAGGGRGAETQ
Particulars: protein: recombinant; tags: N-terminal GST; dsDNA, one strand shown. Summed up: as §1

For a further experiment, the target named is T11, ELF3 (Homo sapiens, UniProt P78545 1-371).
T11 sequence: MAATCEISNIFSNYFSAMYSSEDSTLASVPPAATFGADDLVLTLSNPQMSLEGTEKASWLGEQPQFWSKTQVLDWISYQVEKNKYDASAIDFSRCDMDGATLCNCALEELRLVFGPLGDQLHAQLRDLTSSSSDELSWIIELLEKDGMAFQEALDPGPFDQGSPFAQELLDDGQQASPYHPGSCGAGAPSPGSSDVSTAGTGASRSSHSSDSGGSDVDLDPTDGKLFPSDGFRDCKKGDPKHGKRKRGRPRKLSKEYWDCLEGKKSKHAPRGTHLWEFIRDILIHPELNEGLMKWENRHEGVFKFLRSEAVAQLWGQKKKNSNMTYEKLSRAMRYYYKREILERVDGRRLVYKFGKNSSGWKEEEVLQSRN
The settings on record: protein: recombinant; tags: N-terminal GST; dsDNA, one strand shown. Summed up:
as §1

The next experiment has as its target ETV1 (Homo sapiens, UniProt P50549 1-477). The settings on record: protein: recombinant; tags: N-terminal GST; dsDNA, one strand shown. In a few lines: as §1

ETV1, sequence (P50549 whole entry): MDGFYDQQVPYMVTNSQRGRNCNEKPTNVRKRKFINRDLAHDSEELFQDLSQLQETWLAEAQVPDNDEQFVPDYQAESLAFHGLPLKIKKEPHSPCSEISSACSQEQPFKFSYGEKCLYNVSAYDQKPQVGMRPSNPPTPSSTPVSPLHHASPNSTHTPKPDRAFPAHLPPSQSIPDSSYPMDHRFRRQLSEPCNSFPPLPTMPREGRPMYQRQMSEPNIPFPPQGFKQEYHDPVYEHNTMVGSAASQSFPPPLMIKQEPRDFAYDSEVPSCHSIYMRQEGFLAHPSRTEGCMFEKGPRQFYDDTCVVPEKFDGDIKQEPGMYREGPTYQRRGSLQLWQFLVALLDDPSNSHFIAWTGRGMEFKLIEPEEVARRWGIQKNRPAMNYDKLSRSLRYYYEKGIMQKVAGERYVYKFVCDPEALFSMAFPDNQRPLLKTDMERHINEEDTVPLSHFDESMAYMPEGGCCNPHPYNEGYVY
HSF1, sequence (Q00613 whole entry): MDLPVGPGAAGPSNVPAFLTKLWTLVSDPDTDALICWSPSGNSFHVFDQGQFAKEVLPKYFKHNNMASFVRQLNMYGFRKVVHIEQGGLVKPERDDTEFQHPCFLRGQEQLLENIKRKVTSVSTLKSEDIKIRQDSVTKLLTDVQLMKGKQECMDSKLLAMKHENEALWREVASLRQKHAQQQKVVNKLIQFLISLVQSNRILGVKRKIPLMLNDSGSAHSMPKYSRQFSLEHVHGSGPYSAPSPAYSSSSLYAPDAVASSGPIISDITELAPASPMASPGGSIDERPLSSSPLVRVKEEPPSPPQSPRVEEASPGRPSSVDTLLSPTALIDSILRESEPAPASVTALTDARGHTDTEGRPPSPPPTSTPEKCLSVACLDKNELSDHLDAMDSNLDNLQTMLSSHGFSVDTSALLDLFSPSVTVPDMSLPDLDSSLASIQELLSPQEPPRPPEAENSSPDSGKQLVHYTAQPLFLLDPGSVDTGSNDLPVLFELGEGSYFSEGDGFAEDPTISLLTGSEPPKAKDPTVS
ELF1, sequence (P32519 whole entry): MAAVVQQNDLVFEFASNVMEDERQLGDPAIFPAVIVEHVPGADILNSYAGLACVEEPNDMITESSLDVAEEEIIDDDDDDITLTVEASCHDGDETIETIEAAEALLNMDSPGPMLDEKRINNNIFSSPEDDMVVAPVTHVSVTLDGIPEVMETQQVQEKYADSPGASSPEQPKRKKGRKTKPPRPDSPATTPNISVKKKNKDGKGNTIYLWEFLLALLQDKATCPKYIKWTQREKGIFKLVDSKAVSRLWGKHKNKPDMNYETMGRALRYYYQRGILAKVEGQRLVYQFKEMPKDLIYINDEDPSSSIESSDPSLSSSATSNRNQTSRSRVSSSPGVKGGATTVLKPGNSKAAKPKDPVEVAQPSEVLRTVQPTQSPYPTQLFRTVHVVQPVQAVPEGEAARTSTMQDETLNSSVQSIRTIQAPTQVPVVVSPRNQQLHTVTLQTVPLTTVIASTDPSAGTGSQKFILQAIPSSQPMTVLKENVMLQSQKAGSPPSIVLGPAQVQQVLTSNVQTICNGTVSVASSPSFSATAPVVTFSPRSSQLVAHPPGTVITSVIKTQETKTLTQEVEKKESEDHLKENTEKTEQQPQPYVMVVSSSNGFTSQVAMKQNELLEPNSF
SPIB, sequence (Q01892 whole entry): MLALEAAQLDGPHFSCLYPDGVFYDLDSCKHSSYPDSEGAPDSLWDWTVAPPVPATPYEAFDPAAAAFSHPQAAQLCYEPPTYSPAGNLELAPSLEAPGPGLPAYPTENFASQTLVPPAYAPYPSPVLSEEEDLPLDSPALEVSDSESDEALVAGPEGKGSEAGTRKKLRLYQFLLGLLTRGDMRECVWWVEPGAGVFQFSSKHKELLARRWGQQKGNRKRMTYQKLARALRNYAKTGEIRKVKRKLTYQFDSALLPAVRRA
ETV5, sequence (P41161 whole entry): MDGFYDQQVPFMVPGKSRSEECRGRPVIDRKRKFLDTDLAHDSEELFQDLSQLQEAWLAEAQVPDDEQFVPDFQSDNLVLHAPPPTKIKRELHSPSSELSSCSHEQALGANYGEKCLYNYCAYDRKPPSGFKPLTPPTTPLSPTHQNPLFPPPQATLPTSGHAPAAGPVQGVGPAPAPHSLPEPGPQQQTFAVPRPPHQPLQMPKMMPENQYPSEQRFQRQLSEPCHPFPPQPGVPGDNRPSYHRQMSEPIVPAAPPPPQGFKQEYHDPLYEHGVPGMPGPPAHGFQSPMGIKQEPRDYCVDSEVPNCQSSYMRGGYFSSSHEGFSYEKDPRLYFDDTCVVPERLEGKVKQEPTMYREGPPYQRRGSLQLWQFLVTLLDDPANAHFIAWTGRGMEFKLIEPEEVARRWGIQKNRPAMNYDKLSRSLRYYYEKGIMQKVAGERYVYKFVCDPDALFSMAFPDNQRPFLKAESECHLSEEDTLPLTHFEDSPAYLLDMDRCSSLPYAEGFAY
ELF4, sequence (Q99607 whole entry): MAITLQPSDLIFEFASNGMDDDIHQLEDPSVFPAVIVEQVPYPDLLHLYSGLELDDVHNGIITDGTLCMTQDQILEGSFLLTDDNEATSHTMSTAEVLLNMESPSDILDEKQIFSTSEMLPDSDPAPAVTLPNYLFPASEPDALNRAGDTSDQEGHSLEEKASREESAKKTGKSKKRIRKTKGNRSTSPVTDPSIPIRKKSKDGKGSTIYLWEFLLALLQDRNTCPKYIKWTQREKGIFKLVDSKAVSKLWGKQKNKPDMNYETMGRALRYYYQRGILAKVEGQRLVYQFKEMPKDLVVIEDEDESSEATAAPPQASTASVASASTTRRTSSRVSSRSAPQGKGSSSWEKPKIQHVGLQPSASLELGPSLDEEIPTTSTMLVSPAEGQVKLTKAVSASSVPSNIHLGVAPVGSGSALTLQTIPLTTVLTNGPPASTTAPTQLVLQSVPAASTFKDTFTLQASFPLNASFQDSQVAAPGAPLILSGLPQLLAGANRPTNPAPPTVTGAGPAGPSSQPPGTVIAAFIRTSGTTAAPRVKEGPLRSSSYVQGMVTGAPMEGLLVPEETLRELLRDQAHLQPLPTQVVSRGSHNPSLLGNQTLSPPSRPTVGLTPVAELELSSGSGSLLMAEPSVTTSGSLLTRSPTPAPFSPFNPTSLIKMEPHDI

For the sequence TGCCCC, the binding signal with FLI1 is 1.13 fold enrichment (6-mer frequency, TF over GST control); with ELK1 it was 1.2 fold enrichment (6-mer frequency, TF over GST control); with GABPA it was 1.27 fold enrichment (6-mer frequency, TF over GST control); with ERG, 1.28 fold enrichment (6-mer frequency, TF over GST control); in the experiment with ELF1, 1.27 fold enrichment (6-mer frequency, TF over GST control); with EHF, 1.32 fold enrichment (6-mer frequency, TF over GST control). In addition, the binding signal in the experiment with SPI1 was 1.31 fold enrichment (6-mer frequency, TF over GST control); with SPIB it was 1.13 fold enrichment (6-mer frequency, TF over GST control); in the experiment with ELK3, 1.18 fold enrichment (6-mer frequency, TF over GST control); with FEV, 1.36 fold enrichment (6-mer frequency, TF over GST control); with ETV5 it was 1.24 fold enrichment (6-mer frequency, TF over GST control); with HSF1, 1.01 fold enrichment (6-mer frequency, TF over GST control). In addition, the binding signal is 1.41 fold enrichment (6-mer frequency, TF over GST control) with SPIC; 1.26 fold enrichment (6-mer frequency, TF over GST control) in the experiment with ELF4; 1.51 fold enrichment (6-mer frequency, TF over GST control) with ELK4; 1.21 fold enrichment (6-mer frequency, TF over GST control) in the experiment with ETV2; 1.11 fold enrichment (6-mer frequency, TF over GST control) in the experiment with ELF3; 1.19 fold enrichment (6-mer frequency, TF over GST control) in the experiment with ETV1.

The values are drawn from PMC7862700, “An all-to-all approach to the identification of sequence-specific readers for epigenetic DNA modifications on cytosine”.
